Test results from PubChem BioAssay AID1159580 (chemical genetic matrix, 2015).
Hit rate of the full screen: of about 5,500 compounds, about 2,000 (36%) were called active. About 18% were inconclusive and are not listed. Cut-off read from the data, not from the text of the source: active = normalized growth mostly below about 0.91 (no sharp cut-off); inconclusive = no clear call, values can overlap the other calls; inactive = mostly above about 0.92. This is one part of the list.

Assay: chemical genetic growth profiling, strain panel (AID 1159580);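 note: tested at 20 µM; growth read once vehicle control cultures reached saturation at 30 °C; 1 = growth at the plate median or of vehicle wells; lower values mean less growth of the strain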
Conditions: S. cerevisiae deletion strains, growth OD

Measured: normalized growth

O=C(O)CCCC[C@@H]1CCSS1
inactive: locus YAL013W, strain DEP1, hits give low values 0.962 | locus YAL040C, strain CLN3, hits give low values 0.933 | locus YCL061C, strain MRC1 (second series), hits give low values 0.979 | locus YDR150W, strain NUM1, hits give low values 0.996 | locus YDR363W, strain ESC2, hits give low values 0.971 | locus YER002W, strain NOP16, hits give low values 0.968 | locus YGR229C, strain SMI1, hits give low values 0.957 | locus YMR307W, strain GAS1, hits give low values 0.962 | locus YNL153C, strain GIM3, hits give low values 1.01 | locus YNL175C, strain NOP13, hits give low values 0.979 | locus YNL197C, strain WHI3, hits give low values 0.972 | locus YNL224C, strain SQS1, hits give low values 0.977 | locus YOR083W, strain WHI5 (second series), hits give low values 0.937 | locus YPL055C, strain LGE1, hits give low values 0.989
